The values below come from ChEMBL document CHEMBL1201862, “PubChem BioAssay data set” (2004).

Molecules are shown by their SMILES. Hit rate of the full screen: of about 400,000 compounds, about 2,100 (0.53%) were called active. Inconclusive results (about 14%) are left out. No rule for the calls is given here. The full list was thinned out, with actives kept by preference.

Ataxin-2 (Homo sapiens), sequence (Q99700 whole entry): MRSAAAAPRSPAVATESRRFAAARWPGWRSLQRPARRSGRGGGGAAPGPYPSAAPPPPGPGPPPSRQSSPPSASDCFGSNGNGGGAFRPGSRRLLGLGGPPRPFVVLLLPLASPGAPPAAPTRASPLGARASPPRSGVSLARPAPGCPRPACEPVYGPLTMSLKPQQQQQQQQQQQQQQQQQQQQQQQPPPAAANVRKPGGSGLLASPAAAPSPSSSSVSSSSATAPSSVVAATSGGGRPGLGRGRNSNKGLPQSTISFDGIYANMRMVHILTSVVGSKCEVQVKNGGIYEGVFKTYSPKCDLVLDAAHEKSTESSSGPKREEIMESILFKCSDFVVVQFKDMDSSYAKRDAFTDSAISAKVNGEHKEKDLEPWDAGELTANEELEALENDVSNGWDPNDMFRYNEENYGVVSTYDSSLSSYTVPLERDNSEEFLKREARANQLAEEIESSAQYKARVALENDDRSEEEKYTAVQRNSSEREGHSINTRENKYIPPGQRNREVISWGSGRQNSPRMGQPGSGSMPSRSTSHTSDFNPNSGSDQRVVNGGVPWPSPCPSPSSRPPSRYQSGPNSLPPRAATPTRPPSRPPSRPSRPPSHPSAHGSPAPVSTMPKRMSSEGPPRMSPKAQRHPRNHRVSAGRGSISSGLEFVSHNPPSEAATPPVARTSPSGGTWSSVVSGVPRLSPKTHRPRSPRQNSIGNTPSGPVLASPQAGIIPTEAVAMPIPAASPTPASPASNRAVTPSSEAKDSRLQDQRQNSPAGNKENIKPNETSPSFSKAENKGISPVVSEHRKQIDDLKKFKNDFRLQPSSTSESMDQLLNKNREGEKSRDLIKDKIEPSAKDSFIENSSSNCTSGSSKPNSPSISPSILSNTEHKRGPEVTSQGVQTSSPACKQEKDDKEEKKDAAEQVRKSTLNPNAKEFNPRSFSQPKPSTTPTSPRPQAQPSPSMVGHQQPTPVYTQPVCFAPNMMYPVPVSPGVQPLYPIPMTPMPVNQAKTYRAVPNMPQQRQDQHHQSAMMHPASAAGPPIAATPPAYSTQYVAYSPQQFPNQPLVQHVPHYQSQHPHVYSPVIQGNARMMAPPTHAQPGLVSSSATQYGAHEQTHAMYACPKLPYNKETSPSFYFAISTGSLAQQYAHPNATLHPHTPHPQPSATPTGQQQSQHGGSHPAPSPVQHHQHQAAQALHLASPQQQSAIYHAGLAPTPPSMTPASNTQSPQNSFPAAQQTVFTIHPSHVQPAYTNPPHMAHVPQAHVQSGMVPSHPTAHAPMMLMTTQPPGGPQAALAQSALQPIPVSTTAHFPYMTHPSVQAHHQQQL

This test has as its target Ataxin-2 (Homo sapiens) (UniProt Q99700). The experiment in a line: qHTS for Inhibitors of ATXN expression. The test is classed as functional. Background: Quantitative high-throughput screening tests each substance at several concentrations.
On to `COc1cc(/C=C/c2onc(C)c2[N+](=O)[O-])cc(OC)c1OC`, for which the Potency result was “inactive”.

Consider `CC(=O)N(C1=C(Cl)C(=O)c2ccccc2C1=O)C1CCCCC1`, for which the Potency result was “inactive”.

On to `COc1ccccc1C1C2=C(CC(C)(C)CC2=O)N(CC(=O)O)C2=C1C(=O)CC(C)(C)C2`, for which the Potency entry is “inactive”.

`Cc1n[nH]c(-c2cccnc2)c1N=NN(C)C`: the Potency was 23.8 µM (active).

On to `CN(C)C(=O)CCc1ccc2c3c([nH]c2c1)[C@]1(CCC2CCCC2)[C@@H](C(=O)N2CCOCC2)C[C@H](CC(=O)NCc2cccc(C(F)(F)F)c2)C(=O)N1CC3`, for which the Potency was 31.6 µM (active).

Take `O=C(OCCN1C(=O)c2cccc3c(N4CCOCC4)ccc(c23)C1=O)c1ccccc1Cl`: the Potency entry was “inactive”.

Turning to `Cn1c(-c2c(N)n(CCCc3ccccc3)c3nc4ccccc4nc23)nc2ccccc21`, the Potency entry is “inactive”.

Take `CCCCNc1nc2cccnc2s1`: the Potency entry is “inactive”.

As for `CCOc1ccc(OCC)c(NC(=O)CN(c2ccc(C)cc2)S(=O)(=O)c2c(C)n[nH]c2C)c1`, the Potency is 35.5 µM (active).

For the molecule `O=c1c2ccccc2nc(/C=C/c2cc(Br)ccc2O)n1CCCO`, the Potency entry is “inactive”.

On to `N#Cc1ccccc1NC(=O)CSc1nc(-c2ccccc2)cc(C(F)(F)F)c1C#N`, for which the Potency result is “inactive”.

As for `O=C(/C=C/c1cn(CC(O)CN2CCCCC2)c2ccccc12)c1ccccc1` (stereo not drawn), the Potency result was “inactive”.

Take `CCCCNC(=O)COC(=O)c1c2c(nc3ccccc13)/C(=C\c1cccs1)CC2`: the Potency result was “inactive”.

Turning to `CCOC(=O)c1nc(S(C)(=O)=O)ncc1Cl`, the Potency is 39.8 µM (active).

In the case of `COC(=O)CCS(=O)(=O)c1nc(-c2ccccc2)cc(C(F)(F)F)n1`, the Potency is 39.8 µM (active).

Take `Cc1ccc(C(=O)Nc2ccc3c(c2)OCO3)cc1NC(=O)c1ccco1`: the Potency result is “inactive”.

With `Cc1[nH]c2ccccc2c1SCC(=O)N1CCCCC1`, the Potency entry was “inactive”.

With `CC(C)(C)C(CN1CCCC1)OC(=O)c1ccccc1` (stereo not drawn), the Potency result was “inactive”.

In the case of `Cc1c(C(=O)c2cccc([N+](=O)[O-])c2)c2ccccn2c1CCC#N`, the Potency result was “inactive”.

Take `COc1ccc(/C=C2\SC(=S)N(CCCC(=O)Nc3cc(C)on3)C2=O)cc1OC`: the Potency entry is “inactive”.

On to `COCCCNC(=O)c1cc2c(=O)n3cccc(C)c3nc2n(C(C)C)c1=N`, for which the Potency entry is “inactive”.

Take `COc1cc(C)c(/C=C(\C#N)C(=O)Nc2ccc(C)cc2)cc1C(C)C`: the Potency result is “inactive”.

On to `O=S(=O)(NCC(Nc1ccc(Cl)cc1)c1ccccc1)c1ccccc1` (stereo not drawn), for which the Potency is 22.4 µM (active).

Regarding `CC(C)c1ccc(NC(=O)Nc2nc(C(N)c3ccccc3)cs2)cc1` (stereo not drawn), the Potency was 28.2 µM (active).

For `Cn1c(=O)nc2n(Cc3ccccc3)c3ccccc3cc-2c1=O`, the Potency entry is “inactive”.

In the case of `CCCN(CCC)CC(O)Cn1cc(/C=C/C(=O)c2ccc(OCC)cc2)c2ccccc21` (stereo not drawn), the Potency result was “inactive”.

With `N#CCC(=O)Nc1ccc(C(=O)NNC(=O)c2ccccc2-n2cccc2)cc1`, the Potency result was “inactive”.

On to `Cn1nc(NC(=O)C(F)(F)F)c2ncc(-c3ccc(Cl)cc3)nc21`, for which the Potency result was “inactive”.

Turning to `O=C(O)c1ccc(N2N=C(c3ccccc3)CC2c2ccccc2)cc1` (stereo not drawn), the Potency result is “inactive”.

In the case of `C/C=C(\C)C(=O)OC1CC(C)(C)C[C@H]2C3=CC[C@@H]4[C@@]5(C)CCC(O[C@@H]6O[C@@H](C(=O)O)[C@@H](O)C(O[C@@H]7OC[C@H](O)[C@@H](O)[C@@H]7O[C@@H]7OC(CO)C(O)[C@@H](O)[C@@H]7O)C6O[C@@H]6OC(CO)C(O)C(O)C6O)[C@@](C)(CO)[C@@H]5CC[C@]4(C)[C@]3(C)CC(O)[C@@]12CO` (stereo partly drawn), the Potency was 31.6 µM (active).

In the case of `Oc1nc(-c2ccccn2)nc2sc(-c3ccccc3)cc12`, the Potency result is “inactive”.

With `CCCCc1c(-c2ccccc2OC)ncn1C1CCCC1`, the Potency was 22.4 µM (active).

For `Cc1ccc(OCCn2cnc(Cl)c2Cl)cc1`, the Potency entry is “inactive”.

On to `CCc1nnc(NC(=O)CSc2n[nH]c3c4ccccc4nc-3n2)s1`, for which the Potency entry was “inactive”.

For `Nc1cccc2c1C(=O)N(Cc1cccc(Cl)c1)C2=O`, the Potency result was “inactive”.

As for `COc1ccc2nc(C)cc(SCC(=O)N/N=C/c3cccc4ccccc34)c2c1`, the Potency was 22.4 µM (active).

Regarding `COC(=O)c1c(C)nc(C)c(C(=O)OC)c1-c1ccc(OC)cc1`, the Potency result was “inactive”.

Turning to `Cc1ccc(S(=O)(=O)Nc2ccccc2/C=N/c2nc3ccccc3n2C(C)C)cc1`, the Potency result was “inactive”.

Regarding `CCNc1cc2oc(=O)c(CN3CCOCC3)c(C)c2cc1C`, the Potency entry was “inactive”.

Take `CC1=CC(C)(C)Nc2ccc(OC(=O)C(C)N3C(=O)c4ccccc4C3=O)cc21` (stereo not drawn): the Potency was 39.8 µM (active).

As to `O=c1c2cc(NC(=S)N3CCC(N4CCCCC4)CC3)ccc2nc2n1CCCCC2`, the Potency result is “inactive”.

For `Cc1ccc(S(=O)(=O)N2CCN(C(=O)CCn3cncn3)CC2)cc1C`, the Potency entry is “inactive”.

On to `Fc1ccc(-c2nc3cnccn3c2NC2CCCC2)cc1`, for which the Potency entry was “inactive”.

`Oc1nc(C(Cl)Cl)nc2sc3c(c12)CCN(Cc1ccccc1)C3`: the Potency result is “inactive”.

For `CC1CC(Nc2ccccc2)c2ccccc2N1C(=O)c1ccncc1` (stereo not drawn), the Potency result was “inactive”.

For the molecule `COc1cccc(/C=C2/CCC(CN(C)C)C2=O)c1` (stereo not drawn), the Potency is 9.47 µM (active).

As for `COc1ccc(NC(=O)CSc2nnc(C)n2C2CC2)cc1S(=O)(=O)N1CCOCC1`, the Potency result was “inactive”.

Turning to `CCNc1nc(N)c(C(=O)C23CC4CC(CC(C4)C2)C3)s1`, the Potency result was “inactive”.

As to `CC(=O)c1ccc(S(=O)(=O)NCCC(=O)N2CCN(c3ccccn3)CC2)cc1`, the Potency entry was “inactive”.

For `COc1ccc(CNC(=O)COC(=O)c2ccc(C)c(S(=O)(=O)N3CCOCC3)c2)cc1OC`, the Potency result was “inactive”.

Regarding `Cc1cc(-c2ccccc2)nc2oc(C(=O)NN)c(N)c12`, the Potency entry is “inactive”.

Take `O=C(CSC1=NCCN1)NC(c1ccccc1)c1ccccc1`: the Potency result is “inactive”.

Consider `Cc1nc(C/C(=N\N)c2ccc(O)cc2O)cs1`, for which the Potency result is “inactive”.

In the case of `O=C(COC(=O)c1cccnc1)NC1CCCc2ccccc21` (stereo not drawn), the Potency result is “inactive”.

Consider `CSc1ccccc1NC(=O)CN(C)C(=O)CNc1ccc(C(F)(F)F)cc1[N+](=O)[O-]`, for which the Potency entry was “inactive”.

For `N#CC(C(=O)NCc1ccccc1)c1nc2ccccc2nc1N1CCCC1` (stereo not drawn), the Potency result is “inactive”.

For `Oc1c(C(c2ccccn2)N2CCC(Cc3ccccc3)CC2)cc(Cl)c2cccnc12` (stereo not drawn), the Potency result was “inactive”.

Turning to `Nc1nc(CCl)nc(Nc2ccccc2)n1`, the Potency was 28.2 µM (active).

Turning to `COc1ccc(Nc2nc3c(C)cccc3cc2C#N)cc1`, the Potency entry is “inactive”.

`O=C1c2ccccc2-c2ncnc3c(N4CCOCC4)cc(N4CCOCC4)c1c23`: the Potency is 17.8 µM (active).

Turning to `CCc1ccccc1S(=O)(=O)Cc1ccc(C(=O)NCCc2ccc(Cl)cc2)o1`, the Potency was 25.1 µM (active).

In the case of `Cc1cc(C)c2cc(N)c(Cl)nc2n1`, the Potency entry was “inactive”.

For `Cc1ccc(C(=O)Nc2ccc(S(=O)(=O)Nc3ncccn3)cc2)cc1[N+](=O)[O-]`, the Potency entry was “inactive”.

Regarding `CC(=O)Oc1cc2oc(=O)cc(C)c2cc1Cl`, the Potency entry is “inactive”.

On to `CCCN1C(=O)/C(=C/c2c(N3CCNC(=O)C3CC(=O)OCC)nc3c(C)cccn3c2=O)SC1=S` (stereo not drawn), for which the Potency result is “inactive”.

For `Cc1nc2sc(C(=O)OC(C)C)c(N)c2c(C)c1C`, the Potency result was “inactive”.

As to `Cc1nc(N2CCN(c3ccccc3F)CC2)nc(O)c1C`, the Potency result is “inactive”.

As to `O=C(O)c1ccc(CP(=O)(c2ccccc2)c2ccccc2)cc1`, the Potency result was “inactive”.

Take `Cc1ccc(C)c(Sc2ccc(S(=O)(=O)Nc3ccc(C(=O)O)cc3)cc2)c1`: the Potency entry is “inactive”.

For `Cc1ccc2[nH]c(SCC(=O)Nc3ccc(C(N)=O)cc3)nc2c1`, the Potency result is “inactive”.

As to `CN(CC(=O)Nc1cccc(C#N)c1)Cc1ccc(Cl)cc1`, the Potency entry was “inactive”.

For `CCOc1ccc2nc3sc(C(=O)N4CCOCC4)c(N)c3cc2c1`, the Potency result is “inactive”.

For `O=C1c2ccccc2-c2onc3c(N4CCN(CCO)CC4)cc(N4CCN(C(=O)c5ccco5)CC4)c1c23`, the Potency was 39.8 µM (active).

`C=C1[C@@H](O)[C@H](CC(C)C)N(Cc2ccccc2Br)S1(=O)=O`: the Potency is 28.2 µM (active).

For the molecule `CCOc1ccccc1C(=O)NC(C(=O)NCc1ccc(F)cc1)C(C)C` (stereo not drawn), the Potency result is “inactive”.

For the molecule `CCOc1ccc(C(=O)c2oc3ccccc3c2NC(=O)c2cc(-c3ccccc3)on2)cc1`, the Potency result is “inactive”.

`C/C(=N\NC(=O)CSCc1ccc([N+](=O)[O-])cc1)c1ccccc1`: the Potency entry is “inactive”.

In the case of `COC(=O)C1=C(C)NC(=O)NC1c1ccc(N2CCC(c3ccccc3)=N2)cc1` (stereo not drawn), the Potency entry is “inactive”.

Regarding `CNC(=O)/C(C#N)=C/c1c(N2CCN(c3cccc(Cl)c3)CC2)nc2c(C)cccn2c1=O`, the Potency entry was “inactive”.

For `CSC1=NN(c2ccccc2)CN(c2ccccc2)N1C`, the Potency result is “inactive”.

For the molecule `CCN1C=C(C(=O)OC)C(c2cccc(OC)c2OC)C(C(=O)OC)=C1`, the Potency entry is “inactive”.

Take `CN(C)CCn1cnc2c(c1=N)C(c1ccccc1)c1ccc3ccccc3c1O2` (stereo not drawn): the Potency was 28.2 µM (active).

In the case of `CCc1cc2ccc(OC)cc2nc1SCC(=O)N1CCN(C(=O)c2ccco2)CC1`, the Potency is 25.1 µM (active).

Turning to `Cc1ccccc1NC(=O)Nc1nnc(Cc2ccc([N+](=O)[O-])cc2)s1`, the Potency was 11.2 µM (active).

Consider `CCOc1ccc(N(C)S(=O)(=O)c2ccc3ncc(C(=O)NCC(OC)OC)c(O)c3c2)cc1`, for which the Potency entry is “inactive”.

In the case of `COc1ccc(C2=NN3C(C2)c2ccccc2OC3c2cccs2)cc1` (stereo not drawn), the Potency result is “inactive”.

As to `CCN(CC)Cc1c(O)ccc2cc(-c3nc4ccccc4n3C)c(=O)oc12`, the Potency result is “inactive”.

Regarding `CCOc1cccc2cc(-c3csc(NC(=O)CCC(=O)NCCN4CCCCC4C)n3)c(=O)oc12` (stereo not drawn), the Potency entry is “inactive”.

With `CN(NC(=O)COc1ccccc1)C1=NS(=O)(=O)c2ccccc21`, the Potency result is “inactive”.

Turning to `Cc1cccn2c(=O)c3cc(C#N)/c(=N\C(=O)c4cccs4)n(CCCOC(C)C)c3nc12`, the Potency result is “inactive”.

As for `CCn1c(=O)cc(SCC(=O)N2CCN(c3cc(C)ccc3C)CC2)c2ccccc21`, the Potency was 35.5 µM (active).

Regarding `COc1ccc(/C=C2\C(=O)N(c3c(Cl)cc(Cl)cc3Cl)N=C2NC(=O)c2cccc([N+](=O)[O-])c2)cc1`, the Potency is 22.4 µM (active).

For `O=[N+]([O-])c1ccc(Nc2ccccc2)c2nonc12`, the Potency is 25.1 µM (active).

With `FC(F)(F)c1nnc(-c2ccccc2)nc1Sc1ccc(Cl)cc1`, the Potency was 35.5 µM (active).

Take `COC(=O)c1c(NC(=O)c2ccc(S(=O)(=O)N3CC(C)OC(C)C3)cc2)sc2c1CCN(C)C2` (stereo not drawn): the Potency entry was “inactive”.

`C=CCN1C(=O)/C(=C/c2ccc(OC(C)=O)c(OCC)c2[N+](=O)[O-])SC1=S`: the Potency is 31.6 µM (active).

As to `NNC(=O)c1cc2c(N3CCC(Cc4ccccc4)CC3)ncnc2s1`, the Potency result is “inactive”.

As for `CCc1ccc(-c2cc(C(F)(F)F)n3nc(C(=O)Nc4cnn(Cc5ccccc5C)c4)cc3n2)s1`, the Potency entry was “inactive”.
